High-throughput results: PubChem BioAssay, National Center for Advancing Translational Sciences (NCATS)
Most compounds without a hit are left out; they make up all but 18% or so of the library.
RORgamma inh – blocks mouse ROR gamma transcriptional activity; P51450; hit rate 5.4% among 310,000; Drosophila S2 Gal4-RORgamma UAS-luciferase reporter, 20 h; Potency, µM (highest dose often 53.6 µM), for inactives: top-dose activity change, negative = inhibition, most hits filed as inhibitors; note: potency is the fitted concentration of half-maximal effect; nearly all actives have a fitted effect of over 60% in size
Target sequence (P51450 whole entry, looked up, the tested form may be a part): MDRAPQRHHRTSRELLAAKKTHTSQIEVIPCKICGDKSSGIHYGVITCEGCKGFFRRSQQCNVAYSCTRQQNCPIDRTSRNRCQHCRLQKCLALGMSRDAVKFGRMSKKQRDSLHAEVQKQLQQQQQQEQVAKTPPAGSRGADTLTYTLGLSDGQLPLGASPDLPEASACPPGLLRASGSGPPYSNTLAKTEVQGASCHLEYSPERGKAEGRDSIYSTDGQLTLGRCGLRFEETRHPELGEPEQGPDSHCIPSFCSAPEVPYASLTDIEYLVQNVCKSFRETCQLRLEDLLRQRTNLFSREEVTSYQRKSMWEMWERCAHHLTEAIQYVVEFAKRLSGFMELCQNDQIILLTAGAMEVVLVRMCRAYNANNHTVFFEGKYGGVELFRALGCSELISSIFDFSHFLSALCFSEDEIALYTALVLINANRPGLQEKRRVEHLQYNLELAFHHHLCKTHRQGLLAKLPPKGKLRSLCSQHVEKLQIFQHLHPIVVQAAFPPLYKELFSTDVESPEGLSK
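In this cell-based reporter format, copper sulfate (700 uM final) drives Gal4–ROR gamma fusion expression from a metallothionein promoter in Drosophila Schneider cells; compounds preincubated 1 hr, reporter read after 20 hr at ambient temperature.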
Gal4-VP16 FLuc – counter-screen for ROR gamma inhibitors: Gal4-VP16 reporter. hit rate 3.5% among 310,000. AID 2546. Drosophila S2 Gal4-VP16 UAS-luciferase, luminescence, 20 h. Potency, µM (titrated, usually from 53.6 µM), inactives show at the highest dose activity, negative = inhibition, usual class: inhibitors;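 note: Gal4-VP16 expression switched on by copper sulfate through the metallothionein promoter; potency is the fitted concentration of half-maximal effect; nearly all actives have a fitted effect of over 50% in size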
TDP1 cell noCPT – qHTS for Inhibitors of human tyrosyl-DNA phosphodiesterase 1 (TDP1): qHTS in cells in absence of CPT. DT40 Tdp1-/- hTDP1 cells, no CPT, ATP luminescence, 48 h. Potency, µM (highest dose often 46.2 µM), for inactives: at the highest dose activity change, negative = growth inhibition, actives largely listed as inhibitors. hit rate 15% among 420,000. AID 686978, 2013; note: potency is the fitted concentration of half-maximal effect; nearly all actives have a fitted effect of over 55% in size
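Stably hTDP1-transfected Tdp1-null chicken DT40 cells were treated with library compounds minus camptothecin and grown for at least 48 hr at 37 °C, after which cellular ATP was quantified by luminescence.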
TDP1 cell CPT – growth inhibition of DT40 Tdp1-/-;hTDP1 cells with camptothecin (screen for TDP1 inhibitors); Potency, µM (top dose mostly 46.2 µM), for inactives: at the highest dose activity change, negative = growth inhibition, actives largely listed as inhibitors; chicken DT40 Tdp1-/-;hTDP1 cells + 20 nM CPT, ATP luminescence, 48 h; hit rate 12% among 420,000; AID 686979; note: potency is the fitted concentration of half-maximal effect; nearly all actives have a fitted effect of over 55% in size
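Chicken DT40 Tdp1-/- cells stably complemented with human TDP1 were seeded at 400 cells/well in medium containing 20 nM camptothecin, exposed to pin-transferred compounds, and grown at 37 °C for at least 48 hr. Viability was read as ATP luminescence.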
LDHA inh – LDHA (human) enzyme inhibition. activity change, % (values are at about 110 or 230 µM). hit rate 0.15% among 480,000. purified LDHA, NADH/diaphorase-resazurin fluorescence; stronger effect = lower value; in the data active = activity change below about -30%; inconclusive = mostly about -25% to -30%;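 note: plate controls were DMSO wells for no effect and wells without enzyme for full effect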
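Human LDH5 (2 nM) was incubated with 0.06 mM NADH and 0.2 mM pyruvate for 5 min at room temperature in Tris pH 7.4. Remaining NADH was coupled through diaphorase/resazurin, and resorufin fluorescence was read at 0 and 20 min.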
IL-1B inflam inh – blocks inflammasome-driven IL-1 beta release | THP-1 LPS/ATP IL-1B secretion, AlphaLISA, 16 h; stronger effect = lower value | activity change, % at 57.5 µM | hit rate 4.7% among 360,000 | AID 743279; in the data active = activity change below about -50%; inconclusive = mostly about -30% to -49%
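THP-1 cells pretreated 1 hr with compounds (up to 57.5 uM final), then stimulated with LPS (250 ng/mL final) plus ATP (1.25 mM final); secreted IL-1B measured by AlphaLISA after 16 hr, decreased signal indicating inhibition.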
* marks the source's active call; other numbers are inactive results; i = inactive; ? = inconclusive; / = not tested or not shown; [ ] = dose if it differs, or a comment. Unless noted, calls come from the whole dose curve; as a rule, active = well fitted curve in the direction sought with a large enough effect; inconclusive = small, poorly fitted or top-dose-only effect, or another doubt; inactive = no such curve, though single readings can be large; an effect the other way counts as inactive or inconclusive. Unless noted, % is set by controls: 0 for no effect and ±100 for the full control effect.

SMILES	RORgamma inh	Gal4-VP16 FLuc	TDP1 cell noCPT	TDP1 cell CPT	LDHA inh	IL-1B inflam inh
CCOc1ccc(NS(=O)(=O)c2ccc(C(=O)NCCCN3CCCC3=O)cc2)cc1	?	-5%	18µM*	?	-2	2
CCOC(=O)CSC1=C(C#N)C(c2ccc(O)c(OC)c2)CC(=O)N1 (stereo not drawn)	/	/	/	/	0	/
COC(=O)CCC(=O)NCc1ccccc1	/	/	/	/	-1	/
CC(C)c1ccc(NC(=O)COC(=O)C2CCN(c3ccc(C(F)(F)F)cn3)CC2)cc1	/	/	/	/	16	/
CCN(CC)CCNC(=O)c1cc2c(-c3ccc(Cl)cc3)nn(C)c2s1	?	-26%	?	?	4	-90*
CCOc1ccccc1CN1CCc2nc(Nc3ccc4c(c3)OCCO4)ncc2C1	/	/	?	?	7	/
NC(=S)Nc1ccccc1Br	?	35µM*	?	-3%	-1	4
Cc1cccnc1NC(=O)CCc1ncc(-c2ccccc2)o1	/	/	/	/	-1	/
COc1ccccc1N1CCN(C(=O)c2ccc(-c3nc4ccccc4s3)o2)CC1	/	/	16µM*	23µM*	3	13
CCOC(=O)C(=CNc1ccc(S(N)(=O)=O)cc1)C(=O)OCC	-5%	-2%	1%	-4%	-4	-1
C[C@@H](O[C@H]1OCCN(Cc2n[nH]c(=O)[nH]2)[C@H]1c1ccc(F)cc1)c1cc(C(F)(F)F)cc(C(F)(F)F)c1	/	/	21µM*	19µM*	/	/
CCOC(=O)C(=CNc1ccccc1Cl)C(=O)OCC	29%	-10%	?	-18%	-8	-27
Cc1ccc(S(=O)(=O)CCSc2nc(C)cc(C(F)(F)F)c2C#N)cc1	?	-10%	?	?	-4	-101*
COC(=O)c1ccc(/C=C/C(=O)NCCC(c2ccccc2)c2ccccc2)cc1	/	/	/	/	10	/
COc1ccc(CNC(=O)c2cc3c(C)nc4ccccc4c3o2)c(OC)c1	?	?	13µM*	16µM*	-7	45
COc1ccc2[nH]c(C)c(CCNC(=S)Nc3ccc(C)cc3)c2c1	16%	-4%	?	18µM*	-1	-26
O=C(N/N=C/c1cc([N+](=O)[O-])ccc1O)c1ccncc1	?	4%	?	?	5	142
Cn1c(N2CCN(c3ccccn3)CC2)nc2c1c(=O)n(Cc1ccc(Cl)cc1)c(=O)n2C	5%	0%	?	16µM*	1	-6
Cc1ccc(OCCCN2C(=O)C(=O)c3cccc(C)c32)cc1	7.9µM*	13µM*	15µM*	7.3µM*	-1	14
O=C(CSc1ncnc2nc(N3CCOCC3)sc12)Nc1cc(C(F)(F)F)ccc1Cl	/	/	/	/	12	/
CCCN(CC#N)CC(=O)NC1(C#N)CCCCCC1	/	/	/	/	6	/
Cn1c(SCc2ccccc2)nc(N)c(N=O)c1=O	/	/	15µM*	?	-1	?
O=C(O)C1CCCCC1C(=O)Nc1cccc2ccccc12 (stereo not drawn)	-28%	-4%	8.2µM*	16µM*	2	34
O=C(O)C(F)(F)c1ccc(F)cc1	/	/	/	/	12	/
COc1cccc(-c2nc(CS(=O)(=O)CC(=O)NC3CCCC3)c(C)o2)c1	40%	7%	20%	-1%	-2	29
c1ccc(C[C@H]2CNCCN2CC2CCCCC2)cc1	/	/	16µM*	?	-8	-24
Cc1ccc(-n2c(SCC(=O)N/N=C/c3ccccc3C(=O)O)nnc2-c2ccccc2)cc1	-14%	0%	-4%	-26%	-5	-4
CCN(C(=O)CN1C(=O)NC(c2ccccc2)(c2ccc(C)c(C)c2)C1=O)C1CCCCC1 (stereo not drawn)	/	/	?	16µM*	-5	0
CN1CCN(c2nc(-c3ccccn3)nc3ccccc23)CC1	-30%	-17%	?	?	4	-7
Cc1ccc(S(=O)(=O)N2CCN(CC(=O)N/N=C/c3ccccc3OCC(=O)O)CC2)cc1	27%	7%	-5%	4%	-1	0
